Assay [1] is described as follows: inhibitors of TNFa-induced NFkB p65 translocation, primary screen, imaging, HUVEC, MLSMR starter and 10KST1 sets (AID 438;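 active = inhibition above 20% together with a positive visual image hit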;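 note: compound added about 3h40 before a 20 min TNFalpha stimulation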;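 for inhibition: signal is the nuclear over cytoplasmic p65 intensity ratio per well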). The following applies: HUVEC TNFa-induced p65 nuclear translocation; cell count: measured here: nuclei count (cytotoxicity indicator), at 2.08 µM; inhibition: at 2 µM, stronger effect = higher value, 0% TNFa-plus-vehicle, 100% no-TNFa wells.
The nature of assay [2]: reduction of polyQ htt aggregates in cells – imaging, exon1htt(103Q)mCFP cells, high-content imaging, primary screen (AID 483;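 active = visual image review flags a hit and inhibition of aggregation exceeds 20%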;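 note: compound exposure lasted 3 days before fixation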;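 for nuclei count: percent of the per-plate median nuclei count of sample wells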). The following applies: exon1htt(103Q)mCFP cell line, aggregate imaging, at 2 µM; inhibition of aggregation: stronger effect = higher value; nuclei count: measured here: cell count, toxicity.
Assay [3] is described as follows: endothelial E-selectin expression blockers – imaging, HUVEC, immunofluorescence, MLSMR starter and 10KST1 sets, primary screen (AID 487;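 active = visually confirmed hit in the image check and inhibition above 20%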;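 for inhibition: signal is fraction of cell area covered by stained E-selectin grains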;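 for nuclei count: 100% = median nuclei count of all wells on the same plate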). The following applies: HUVEC TNFalpha-induced E-selectin immunofluorescence imaging, at 2 µM; inhibition: stronger effect = higher value; nuclei count: measured here: cell number, toxicity.
Assay [4] can be described thus: Primary imaging screen for DUSP6 inhibitors that restore phospho-Erk in transfected HeLa cells, chemical complementation (AID 609;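 active = compounds giving at least 50% inhibition in the cell-based MKP-3 phosphatase rescue imaging test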;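 for inhibition: phospho-Erk level distribution per well compared with pooled transfected vehicle control wells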). The following applies: HeLa MKP-3 transfected, phospho-Erk imaging KS statistic, at 10 µM, cells stimulated with TPA for 15 min.
For assay [5], the target named is Dual specificity protein phosphatase 6 (Homo sapiens) (UniProt Q16828). The assay is described as above. The settings on record: HeLa MKP-3 transfected, phospho-Erk imaging KS statistic; at 10 µM; stronger effect = higher value; cells stimulated with TPA for 15 min.
Chain of Dual specificity protein phosphatase 6 (Homo sapiens) (Q16828 whole entry, looked up): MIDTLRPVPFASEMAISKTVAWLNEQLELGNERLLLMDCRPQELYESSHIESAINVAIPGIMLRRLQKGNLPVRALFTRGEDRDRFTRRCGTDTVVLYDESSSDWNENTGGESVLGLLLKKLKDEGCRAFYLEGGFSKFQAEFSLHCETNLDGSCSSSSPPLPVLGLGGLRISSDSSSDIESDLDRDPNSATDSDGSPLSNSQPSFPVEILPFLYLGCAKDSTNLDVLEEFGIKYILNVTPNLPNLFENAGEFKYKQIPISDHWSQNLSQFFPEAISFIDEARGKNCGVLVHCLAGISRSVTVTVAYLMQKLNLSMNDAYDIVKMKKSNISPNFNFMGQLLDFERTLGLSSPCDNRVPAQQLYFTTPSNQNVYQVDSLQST
The target in assay [6] is Voltage-gated potassium channel subunit beta-2 (Rattus norvegicus) (UniProt P62483). Nature of the assay: inhibitors of rat Kvbeta2 reductase activity – biochemical, NADPH fluorescence, primary screen (AID 622;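 active = fluorescence slope higher than the sample average by over 3 SD, cut at about -0.22 in these data, passing the limit was not always enough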;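 note: slope of raw intensity against log time taken from 70 to 1610 s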). The following applies: recombinant KvBeta, 4-cyanobenzaldehyde reduction, at 10 µM, stronger effect = higher value.
Chain of Voltage-gated potassium channel subunit beta-2 (Rattus norvegicus) (P62483 whole entry, looked up): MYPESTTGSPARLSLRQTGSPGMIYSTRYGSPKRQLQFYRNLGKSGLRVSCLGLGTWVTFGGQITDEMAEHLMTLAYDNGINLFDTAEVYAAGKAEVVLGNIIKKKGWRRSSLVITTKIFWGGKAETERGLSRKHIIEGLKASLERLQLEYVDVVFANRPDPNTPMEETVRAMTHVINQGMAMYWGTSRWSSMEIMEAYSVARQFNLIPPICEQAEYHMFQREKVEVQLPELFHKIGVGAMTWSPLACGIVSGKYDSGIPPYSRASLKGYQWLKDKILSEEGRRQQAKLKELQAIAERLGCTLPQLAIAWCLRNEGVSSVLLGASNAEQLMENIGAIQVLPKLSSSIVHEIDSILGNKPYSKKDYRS
Assay [7] shares this target. The assay is described as follows: enhancers of rat Kvbeta2 NADPH turnover – biochemical, NADPH fluorescence, primary screen (AID 623;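 active = NADPH fluorescence slope more negative than the mean of all samples by about 3 SD, 99.7% confidence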;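 note: fluorescence intensity change per second fitted from 20 to 320 s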). The settings on record: Recombinant KvBeta, NADPH fluorescence decrease slope, 10 min; at 10 µM; stronger effect = lower value.
Assay [8] deals with Alpha-2C adrenergic receptor (Homo sapiens) (UniProt P18825). Nature of the assay: compounds altering alpha2C-coupled GIRK flux – cell-based, HEK293 alpha2C/GIRK1/2, thallium flux, primary screen (AID 624).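 Note: slope of fluorescence ratio to pre-addition baseline per second over 15 to 24 s.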 The settings on record: thallium flux BTC fluorescence, at 10 µM, actives lie on both sides.
Chain of Alpha-2C adrenergic receptor (Homo sapiens) (P18825 whole entry, looked up): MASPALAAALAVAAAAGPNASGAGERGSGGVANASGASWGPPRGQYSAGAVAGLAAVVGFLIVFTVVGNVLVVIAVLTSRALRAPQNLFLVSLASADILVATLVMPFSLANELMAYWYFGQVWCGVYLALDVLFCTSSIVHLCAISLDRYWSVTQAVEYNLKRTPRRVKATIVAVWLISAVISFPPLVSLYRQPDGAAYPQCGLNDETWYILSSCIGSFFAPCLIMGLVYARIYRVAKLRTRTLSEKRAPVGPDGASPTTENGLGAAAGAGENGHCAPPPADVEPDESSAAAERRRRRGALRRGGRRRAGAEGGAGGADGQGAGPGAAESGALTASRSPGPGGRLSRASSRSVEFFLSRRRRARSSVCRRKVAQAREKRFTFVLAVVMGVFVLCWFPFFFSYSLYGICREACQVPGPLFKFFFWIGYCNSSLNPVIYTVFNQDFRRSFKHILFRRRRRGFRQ
Assay [9] is described as follows: inhibitors of larval lipid processing in zebrafish, primary screen, whole organism, PED6 fluorescence, gall bladder and intestine (AID 686;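 active = a full or partial loss of lipid-probe fluorescence in the fish gall bladder, intestine or both, judged by eye; inactive = no fluorescence loss, or compound toxic to the fish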;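 note: larvae 5 to 7 days old with five fish per well; signal comes from phospholipase A2 cleavage of quenched PED6 carried via bile; overnight exposure to compound and PED6 before scoring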). The following applies: Zebrafish larvae PED6 lipid processing, fluorescence scoring; screened at 20 µM (by protocol).
Assay [10] in a line: loss of swimming-algae plug formation – whole organism, Chlamydomonas reinhardtii, WT vs cilia-less mutant, absorbance, 96-well, primary screen (AID 463189;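 active = inhibition at or above 50% relative to wild type and mutant plate controls; inactive = inhibition below 50%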;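 note: 0% = wild type cc124 cells in DMSO and 100% = ciliumless bld1 mutant cells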). The following applies: Chlamydomonas reinhardtii gravitaxis, OD600 absorbance, 2 days; at 10 µM; stronger effect = higher value.
Assay [11] in a line: blockers of RIG-like receptor reporter activation – cell-based, Sendai virus stimulus, luciferase, 10K MLSCN set, TLR/RLR signaling modifier project, primary screen (AID 602276;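 active = inhibition at or above 50% at 10 µM; inactive = inhibition below 50%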;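 note: firefly luciferase from ISG56 promoter only with Renilla not read in this screen; 0% = Sendai virus plus DMSO and 100% = medium plus DMSO without virus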). The settings on record: HEK293 RL24 IRF3 luciferase reporter, at 10 µM, stronger effect = higher value. For orientation: In a reporter assay the amount or activity of a reporter protein is the signal.
A short description of assay [12]: TLR3 IRF3 reporter activation blockers – cell-based, poly I:C stimulus, luciferase, 10K MLSCN set, primary screen (AID 602277;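 active = inhibition of the reporter signal at or above 50%; inactive = inhibition below 50%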). The following applies: HEK293-TLR3 RL24 IRF3 luciferase reporter, at 10 µM, stronger effect = higher value.
The mark [13] stands for this setting: measured here: cell density z-score.
The mark [14] stands for this setting: measured here: nuclear c-Myc green intensity z-score.
[15] abbreviates: measured here: nuclear pErk red intensity z-score, stronger effect = higher value.

Structures are written as SMILES. Activity calls are given as the source filed them.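 Rule for the calls, unless noted: active = fluorescence slope after compound addition differing from the mean of all screened samples at 99.7% confidence, in either direction; inactive = the rest.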

For `Clc1ccc(Cl)c(-c2ccc(/C=N/c3ncn[nH]3)o2)c1`, the cell count in [1] was determined as 439. For the same compound, the inhibition in assay [1] was -0.4% (inactive); in assay [3] it was -127% (inactive); in assay [5] it was -4.27% (inactive); in assay [10], 73.7% (active); in [11], 13.4% (inactive); in assay [12], 18.3% (inactive). Moreover, in assay [2], the inhibition of aggregation is 6.2% (inactive). Further, the nuclei count in assay [2] was determined as 104%; in assay [3] it was 122%. Moreover, the z-score is -0.606 in assay [4] (setting [13]), -0.195 in [4] (setting [14]) and 1.4 in assay [4] (setting [15]). In addition, the fluorescence slope in assay [6] is -0.438 (inactive). Moreover, the NADPH fluorescence slope in assay [7] was -5.6e-05 (inactive). In addition, in [8], the slope was 0.0057 (inactive). The call in assay [9] was inactive.

Regarding `CC1(C)O[C@@H]2C[C@H]3[C@@H]4C[C@H](F)C5=CC(=O)CC[C@]5(C)[C@H]4[C@@H](O)C[C@]3(C)[C@]2(C(=O)CO)O1`, in [1], the cell count came to 547. In addition, the inhibition was -0.5% (inactive) in assay [1]; 1.2% (inactive) in [3]; -2.46% (inactive) in assay [5]; 6.62% (inactive) in [10]; -7.22% (inactive) in assay [11]; 22% (inactive) in assay [12]. In [2], the inhibition of aggregation was -27.2% (inactive). Moreover, the results for the nuclei count in assay [2] and in assay [3] were 54.1% and 102%, respectively. Further, the results for the z-score in [4] (setting [13]), in assay [4] (setting [14]) and in assay [4] (setting [15]) were -0.857, -0.0426 and 0.461, respectively. Further, the fluorescence slope in [6] was -0.476 (inactive). For the same compound, in assay [7], the NADPH fluorescence slope was -9e-05 (inactive). The slope in assay [8] is 0.00483 (inactive). Besides, in assay [9], the compound was called inactive.

With `CCOC(=O)c1[nH]c2ccccc2c1NC(=O)CCN1CCN(C(=O)OCC)CC1`, in assay [1], the cell count came out at 626. The inhibition in assay [1] is -1.9% (inactive); in assay [3] it was 1% (inactive); in assay [5] it was -5.26% (inactive); in [10], -5.66% (inactive); in assay [11] it was 14.7% (inactive); in assay [12], 19.4% (inactive). For the same compound, the inhibition of aggregation in assay [2] was -2.8% (inactive). For the same compound, the nuclei count amounted to 104% in assay [2] and 144% in assay [3]. The z-score is -1.64 in [4] (setting [13]), 0.13 in assay [4] (setting [14]) and 1.55 in assay [4] (setting [15]). For the same compound, the fluorescence slope in assay [6] is -0.344 (inactive). Also, the NADPH fluorescence slope in [7] was -4.4e-05 (inactive). Also, the slope in assay [8] was 0.00527 (inactive). The compound was called inactive in assay [9].

As to `OC(CCCN1CCC(O)(c2ccc(Cl)cc2)CC1)c1ccc(F)cc1` (stereo not given), the cell count in assay [1] worked out at 686. Further, the inhibition in assay [1] was -2.4% (inactive); in [3], -82.7% (inactive); in assay [5], 14.6% (inactive); in assay [10], 20.5% (inactive); in assay [11] it was 12.8% (inactive); in assay [12] it was 40.2% (inactive). In assay [2], the inhibition of aggregation was -13.4% (inactive). Moreover, the results for the nuclei count in assay [2] and in assay [3] were 116% and 118%, respectively. Moreover, the z-score in assay [4] (setting [13]) was 1.1; in assay [4] (setting [14]) it was 0.439; in assay [4] (setting [15]) it was -0.848. For the same compound, in assay [6], the fluorescence slope is -0.468 (inactive). Besides, the NADPH fluorescence slope in assay [7] is -6.6e-05 (inactive). In assay [8], the slope was 0.00402 (inactive). Further, in assay [9], the result was inactive.

In the case of `C[N+]12CCC(CC1)C(OC(=O)C(O)(c1ccccc1)c1ccccc1)C2` (stereo not given), the cell count in assay [1] was 609. In addition, the inhibition in assay [1] is -0.8% (inactive); in assay [3] it was -71.3% (inactive); in [5], 3.45% (inactive); in [10] it was -10.3% (inactive); in [11], 6.28% (inactive); in [12], 21.7% (inactive). For the same compound, in [2], the inhibition of aggregation was 3.7% (inactive). Also, the nuclei count turned out to be 106% in assay [2] and 119% in [3]. For the same compound, the z-score is -0.393 in assay [4] (setting [13]), -0.0364 in assay [4] (setting [14]) and 0.334 in assay [4] (setting [15]). Further, the fluorescence slope in [6] was -0.526 (inactive). For the same compound, in [7], the NADPH fluorescence slope was -2.4e-05 (inactive). The slope in [8] is 0.00456 (inactive). The outcome in assay [9] was inactive.

In the case of `COc1cc(N2C(=O)CSC23C(=O)Nc2ccccc23)cc(OC)c1OC` (stereo not given), the cell count in assay [1] was determined as 512. Also, the inhibition in [1] is -13.1% (inactive); in [3] it was -26.2% (inactive); in [5], 1.6e-07% (inactive); in [10], 24.8% (inactive); in assay [11] it was 2.33% (inactive); in assay [12], 10.8% (inactive). In addition, the inhibition of aggregation in assay [2] was -13.9% (inactive). The figures for the nuclei count in assay [2] and in assay [3] were 99.6% and 105%, respectively. For the same compound, the z-score in [4] (setting [13]) was -0.126; in assay [4] (setting [14]), -0.03; in [4] (setting [15]), 0.793. Further, the fluorescence slope in assay [6] is -0.342 (inactive). For the same compound, in assay [7], the NADPH fluorescence slope was 6.8e-06 (inactive). The slope in assay [8] is 0.00524 (inactive). Further, the outcome in assay [9] was inactive.

As to `CC1=NN(c2ccccc2)C(=O)C1`, in assay [1], the cell count was 619. The inhibition in assay [1] is -5.9% (inactive); in [3], -82.4% (inactive); in [5], 9.37% (inactive); in [10], 11.5% (inactive); in assay [11], -68.4% (inactive); in assay [12], 52% (active). Moreover, the inhibition of aggregation in assay [2] is 2.5% (inactive). For the same compound, the nuclei count in [2] stood at 98%; in [3] it was 130%. For the same compound, the z-score in assay [4] (setting [13]) was 0.599; in assay [4] (setting [14]), -0.649; in assay [4] (setting [15]) it was 1.01. The fluorescence slope in assay [6] was -0.432 (inactive). For the same compound, the NADPH fluorescence slope in [7] was 5.3e-06 (inactive). Moreover, in assay [8], the slope was 0.00466 (inactive). For the same compound, the compound was called inactive in assay [9].

As for `COc1ccc2cnn(-c3ccccc3C)c(=O)c2c1OC`, in assay [1], the cell count is 613. Further, the inhibition is -6.2% (inactive) in assay [1]; -124% (inactive) in [3]; -6.48% (inactive) in [5]; 9.21% (inactive) in [10]; 9.25% (inactive) in assay [11]; 5.14% (inactive) in assay [12]. Besides, the inhibition of aggregation in assay [2] was 1.9% (inactive). Further, the nuclei count in assay [2] turned out to be 116%; in [3] it was 157%. The figures for the z-score in assay [4] (setting [13]), in [4] (setting [14]) and in assay [4] (setting [15]) were 0.481, 0.125 and 1.16, respectively. Also, the fluorescence slope in assay [6] is -0.372 (inactive). Further, the NADPH fluorescence slope in assay [7] was -3.7e-05 (inactive). In addition, the slope in assay [8] is 0.00535 (inactive). For the same compound, in assay [9], the outcome was inactive.

Regarding `CC(C)C[C@H](NC(=O)[C@@H]1O[C@H]1C(=O)O)C(=O)NCCCCN=C(N)N`, the cell count in [1] came to 565. Also, the inhibition is 1.2% (inactive) in assay [1]; -70.2% (inactive) in assay [3]; 3.45% (inactive) in assay [5]; 9.72% (inactive) in assay [10]; 13.8% (inactive) in assay [11]; 45.3% (inactive) in assay [12]. The inhibition of aggregation in [2] was 14.2% (inactive). For the same compound, the nuclei count in assay [2] amounted to 93.3%; in assay [3], 120%. Further, the z-score in assay [4] (setting [13]) was 0.0952; in [4] (setting [14]) it was -0.437; in [4] (setting [15]), 0.847. Besides, the fluorescence slope in assay [6] was -0.492 (inactive). For the same compound, the NADPH fluorescence slope in [7] is -4.3e-05 (inactive). Besides, the slope in [8] was 0.00515 (inactive). For the same compound, the compound was classed as inactive in assay [9].

For the compound `Nc1ccc2[nH]ncc2c1`, in assay [1], the cell count is 684. Besides, the inhibition in [1] is 7.9% (inactive); in assay [3] it was -64.7% (inactive); in [5], 27.9% (inactive); in [10], -11% (inactive); in [11], 11.4% (inactive); in assay [12], 31.1% (inactive). For the same compound, the inhibition of aggregation in [2] is -14.5% (inactive). Besides, the values for the nuclei count in [2] and in assay [3] were 106% and 141%, respectively. The z-score in assay [4] (setting [13]) was 0.816; in assay [4] (setting [14]), 1.08; in assay [4] (setting [15]), -0.122. The fluorescence slope in assay [6] was -0.496 (inactive). The NADPH fluorescence slope in assay [7] was -6.9e-05 (inactive). Moreover, the slope in [8] was 0.00441 (inactive). In assay [9], the result was inactive.

The inhibition is the drop in the measured response relative to a control, in per cent.

Source of the values: PubChem BioAssay.
